# Test results as given in PubChem BioAssay (NCI).
# This is part of a sample that, as a whole, favours compounds with a hit. Of some 83,000 tested, about 20% had one in any assay.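 Negative percent growth values reflect cell death: -40 means 40% of the cells present at the start died, and -100 means all died.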 Values without a mark were called inactive. Calls of active or inactive are those of the source. Rule for the calls: active = growth percent below 10; inactive = the rest.
# Tested on: SR leukemia
# Experiment: NCI-60 one-dose screen, 48 h (100 = growth as untreated, 0 = no growth, -100 = all killed)
# Conditions: 10 µM unless noted
row,SMILES,growth
1,CC1=CC[C@@H]2C(C)(C)C(=O)CC[C@@]2(C)[C@@H]1COc1ccc2ccc(=O)oc2c1,77.9%
2,COc1ccc(/C=C2\N=C(Nc3ccccc3)N(NC(=O)c3ccccn3)C2=O)cc1,95.2%
3,COc1ncc(-c2ccc3nccc(C#CCCCCC(=O)NO)c3c2)cc1NS(=O)(=O)c1ccc(F)cc1F,-24.5% (active)
4,COc1ccc2c(c1)C(C)Cc1c(Cl)ncnc1N2C (stereo not given),-2.06% (active)
5,CC[C@@H]1NC(=O)[C@@H]2CCCCN2C(=O)[C@@H]2CCCN2C(=O)[C@@H](NC(=O)[C@H](Cc2cc(F)cc(F)c2)NC(=O)Nc2ccc(C3CC3)cc2F)[C@H](C)OC(=O)[C@@H]2C[C@@H](C)CN2C1=O,15.1%
6,CCN(CC)c1cc(N)c(Cc2c(N)cc(N(CC)CC)cc2Cl)c(Cl)c1,34.8%
7,O=C1COCCN1c1ccc(Nc2nc(Cl)nc(N3CCOCC3)n2)cc1,88.9%
8,Cn1cc(-c2nnc(-c3cn(C)c4ncc(Br)cc34)s2)c2cc(Br)ccc21,100%
9,Nc1ccc2c(c1)Cc1cc(NC(=O)C(F)(F)F)ccc1-2,101%
10,COc1ccc(-c2cc(-c3ccc(Cl)cc3)nc(NCCCCNc3ccnc4cc(Cl)ccc34)n2)cc1,9.44% (active)
11,C#C[C@]1(O)CC[C@H]2[C@@H]3CC=C4c5nc(Nc6ccc(OC)cc6OC)sc5CC[C@]4(C)[C@H]3CC[C@@]21C,5.67% (active)
12,CNC(=O)c1cc(Oc2ccc3nc(NC(=O)c4ccc5ncccc5c4)sc3c2)ccn1,88.8%
13,COc1ncc(-c2ccc3nccc(C#CCCCCC(=O)O)c3c2)cc1NS(=O)(=O)c1ccc(F)cc1F,63.8%
14,CCc1ccc(C2=C/C(=C/c3ccccc3)C(=O)N2CCc2ccc(S(N)(=O)=O)cc2)cc1,96.9%
15,Cc1ccc(-c2cn(C/C=C3\C=CN(S(=O)(=O)c4ccccc4)CC3)nn2)cc1,108%
16,CCN1c2ccccc2C(Cl)(c2ccc(N(C)C)cc2)c2ccccc21,22.6%
17,COc1ccc(-c2ccc(NNC(=O)c3ccc(F)cc3)nn2)cc1OC,51%
18,c1ccc(-c2nnc(-c3c[nH]c4ncccc34)s2)cc1,83.6%

row,SMILES,growth
1,COc1c(B(O)O)cccc1-c1nc2ccc3[nH]ncc3c2c2c1CCC2,67.8%
2,O=C1/C(=C\c2cccn2Cc2ccccc2)c2ccccc2N1c1c(Cl)cccc1Cl,90.6%
3,CN(C)c1ccc(-c2ccc(-c3ccc(C(=N)N)cc3)s2)cc1,5.33% (active)
4,CC(C)(C)c1cc(C(=O)Nc2ccc(C(=O)NCCN)cc2)cc(C(C)(C)C)c1,-40.4% (active)
5,CC1=CC[C@@H]2C(C)(C)[C@@H](O)CC[C@@]2(C)[C@@H]1COc1ccc2ccc(=O)oc2c1,71.5%
6,CCn1cc(-c2cc(-c3ccc(Cl)cc3)nc(N)n2)c(-c2ccc(Br)cc2)n1,69.7%
7,COc1cc(-c2cc(-c3ccc(Nc4ncnc5cc(Cl)ccc45)cc3)nc(N3CCCCC3)n2)cc(OC)c1OC,90.9%
8,Cn1cc(-c2nnc(-c3ccccc3)s2)c2cc(Br)cnc21,90.7%
9,CC(=O)Nc1ccc2nc3ccc(NC(C)=O)cc3[n+](-c3ccccc3)c2c1,83.7%
10,Cc1cccc(C[C@H](NC(=O)Nc2ccc(Cl)cc2F)C(=O)N[C@@H]2C(=O)N3C[C@H](O)C[C@H]3C(=O)N3CCCC[C@H]3C(=O)N[C@@H](C)C(=O)N3C[C@H](C)C[C@H]3C(=O)O[C@H]2C)c1,11%
11,COc1ccc(NC(=S)NNc2ccc(-c3ccc(OC)c(OC)c3)nn2)cc1,98.1%
12,Cn1cc(-c2nnc(-c3cn(C)c4ncccc34)s2)c2ccccc21,26.5%
13,Fc1cc2[nH]ncc2c2c3c(c(-c4cn[nH]c4C(F)(F)F)nc12)C1CCC3C1 (stereo not given),5.5% (active)
14,COc1ccc2nc3cc(Cl)ccc3c(Nc3ccc(O)cc3)c2c1,-22.2% (active)
15,CCOC(=O)n1cc(C2=C(c3ccc(OC)c(OC)c3)COC2=O)c2ccccc21,18.1%
16,C[n+]1c(-c2ccccc2)c2cc(N)ccc2c2ccccc21,21.9%
17,Fc1cc2[nH]ncc2c2c3c(c(-c4cn[nH]c4)nc12)CCCC3,13.8%
